Measurements taken from the supplement of paper PMC10849652.
Of roughly 7,900 targets only a part is listed; those with a hit were picked by preference. About 0.6% of all pairs of compound and target were hits.

Key:
Experiment in all cases: log2 fold change, soluble protein after heating vs DMSO (PISA); higher = thermal stabilisation; K562 cells, 10 uM, 30 min; active = over 0.2 and 3.5 SD of the protein, either way, in both replicates (recomputed)
[1] = compound: CC[C@@H]1C(=O)N(C)c2cnc(Nc3ccc(C(=O)NC4CCN(C)CC4)cc3OC)nc2N1C1CCCC1
Method in brief: (§1)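 K562 cells at 2×10^6 cells/mL were treated for 30 min with 10 μM compound, and aliquots were heated for 3 min over 48°C-58°C before pooling. Extraction used PBS with 0.5% NP-40 at 4°C, and soluble protein was the supernatant after 21,000xg for 90 min, measured by TMTpro 16plex LC-MS/MS with channel sums equalised. Thermal stability values, relative to control samples and from duplicates, are log2 fold changes.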

volasertib = compound: CC[C@@H]1C(=O)N(C)c2cnc(Nc3ccc(C(=O)N[C@H]4CC[C@H](N5CCN(CC6CC6)CC5)CC4)cc3OC)nc2N1C(C)C [volasertib]
Method in brief: as §1

[2] = compound: CC[C@H](C)N1C=C(C2=C(C=C(C=C21)C3=CN=C(C=C3)N4CCNCC4)C(=O)NCC5=C(C=C(NC5=O)C)C)C
Method in brief: as §1

epoxomicin = compound: CC[C@H](C)[C@@H](C(=O)N[C@@H]([C@@H](C)O)C(=O)N[C@@H](CC(C)C)C(=O)[C@]1(CO1)C)NC(=O)[C@H]([C@@H](C)CC)N(C)C(=O)C [epoxomicin]
Method in brief: as §1

[3] = compound: CCn1c(C(=O)N(C2CC2)C2CC2)cc2c3c(ncn3C)c(Nc3cc(C)n(C)n3)nc21
Method in brief: as §1

[4] = compound: CCn1cc(-c2ccnc3[nH]c(-c4cccc(CN(C)C)c4)cc23)c(-c2ccc(NC(=O)N(C)C)cc2)n1
Method in brief: as §1

[5] = compound: CN(C)CC(=O)Nc1ccc2[nH]c(=O)c3ccccc3c2c1
Method in brief: as §1

rosiglitazone = compound: CN(CCOC1=CC=C(C=C1)C[C@H]2C(=O)NC(=O)S2)C3=CC=CC=N3 (racemic) [rosiglitazone]
Method in brief: as §1

[6] = compound: CN1C2=C(C3=C1C(=O)N(N=C3)CC4=CC(=CC=C4)N)SC(=C2)S(=O)C
Method in brief: as §1

[7] = compound: CN1CCC(CNc2ccc3ncc(-c4cccc(OC(F)(F)F)c4)n3n2)CC1
Method in brief: as §1

saracatinib = compound: CN1CCN(CCOc2cc(OC3CCOCC3)c3c(Nc4c(Cl)ccc5c4OCO5)ncnc3c2)CC1 [saracatinib]
Method in brief: as §1

sotrastaurin = compound: CN1CCN(c2nc(C3=C(c4c[nH]c5ccccc45)C(=O)NC3=O)c3ccccc3n2)CC1 [sotrastaurin]
Method in brief: as §1

alvocidib = compound: CN1CC[C@H](c2c(O)cc(O)c3c(=O)cc(-c4ccccc4Cl)oc23)[C@H](O)C1 [alvocidib]
Method in brief: as §1

Tubastatin A = compound: CN1CCc2c(c3ccccc3n2Cc2ccc(C(=O)NO)cc2)C1 [Tubastatin A]
Method in brief: as §1

[8] = compound: CNC(=O)C1=CC=CC=C1NC2=NC(=NC=C2Cl)NC3=C(C=C(C=C3)N4CCOCC4)OC
Method in brief: as §1

defactinib = compound: CNC(=O)c1ccc(Nc2ncc(C(F)(F)F)c(NCc3nccnc3N(C)S(C)(=O)=O)n2)cc1 [defactinib]
Method in brief: as §1

rucaparib = compound: CNCc1ccc(-c2[nH]c3cc(F)cc4c3c2CCNC4=O)cc1 [rucaparib]
Method in brief: as §1

[9] = compound: CNc1nc(-c2ccc3c(N)n[nH]c3c2)cc(N2C[C@@H](C(=O)NC3CCCCC3)CC[C@H]2C)n1
Method in brief: as §1

encorafenib = compound: COC(=O)N[C@@H](C)CNc1nccc(-c2cn(C(C)C)nc2-c2cc(Cl)cc(NS(C)(=O)=O)c2F)n1 [encorafenib]
Method in brief: as §1

[10] = compound: COC(=O)[C@H](CCSC)NC(=O)C1=C(C=C(C=C1)NC[C@H](CS)N)C2=CC=CC=C2
Method in brief: as §1

Measured: log2 fold change

NA, A0A0B4J2A0
inactive: [1] -0.163 | volasertib -0.036 | [2] 0.008 | epoxomicin 0.11 | [3] -0.04 | [4] -0.055 | [5] -0.004 | rosiglitazone 0.049 | [6] -0.078 | [7] -0.101 | saracatinib 0.007 | sotrastaurin 0.044 | alvocidib -0.058 | Tubastatin A -0.058 | [8] -0.077 | defactinib -0.051 | rucaparib -0.005 | [9] -0.022 | encorafenib -0.003 | [10] -0.037

NOP53 (UniProt Q9NZM5)
inactive: [1] 0.174 | volasertib 0.393 | [2] -0.014 | epoxomicin -0.009 | [3] -0.132 | [4] 0.013 | [5] -0.111 | rosiglitazone -0.053 | [6] 0.516 | [7] 0.599 | saracatinib -0.063 | sotrastaurin -0.014 | alvocidib 0.396 | Tubastatin A 0.141 | [8] -0.019 | defactinib 0.62 | rucaparib 0.36 | [9] 0.035 | encorafenib 0.174 | [10] -0.022

OSTC (UniProt Q9NRP0)
UniProt Q9NRP0, sequence (Q9NRP0 whole entry, looked up): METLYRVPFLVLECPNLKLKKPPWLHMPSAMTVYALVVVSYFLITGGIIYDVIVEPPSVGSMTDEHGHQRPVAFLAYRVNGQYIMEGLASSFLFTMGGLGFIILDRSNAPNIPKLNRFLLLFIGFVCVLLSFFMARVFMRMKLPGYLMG
inactive: [1] -0.01 | volasertib -0.141 | [2] 0.011 | epoxomicin -0.073 | [3] 0.006 | [4] 0.039 | [5] 0.073 | rosiglitazone 0.048 | [6] -0.129 | [7] -0.053 | saracatinib 0.111 | sotrastaurin -0.05 | alvocidib -0.048 | Tubastatin A -0.174 | [8] 0.03 | defactinib -0.053 | rucaparib -0.036 | [9] -0.004 | encorafenib 0.047 | [10] -0.046

NRDC isoform 2 (UniProt O43847)
UniProt O43847, sequence (O43847 whole entry, looked up): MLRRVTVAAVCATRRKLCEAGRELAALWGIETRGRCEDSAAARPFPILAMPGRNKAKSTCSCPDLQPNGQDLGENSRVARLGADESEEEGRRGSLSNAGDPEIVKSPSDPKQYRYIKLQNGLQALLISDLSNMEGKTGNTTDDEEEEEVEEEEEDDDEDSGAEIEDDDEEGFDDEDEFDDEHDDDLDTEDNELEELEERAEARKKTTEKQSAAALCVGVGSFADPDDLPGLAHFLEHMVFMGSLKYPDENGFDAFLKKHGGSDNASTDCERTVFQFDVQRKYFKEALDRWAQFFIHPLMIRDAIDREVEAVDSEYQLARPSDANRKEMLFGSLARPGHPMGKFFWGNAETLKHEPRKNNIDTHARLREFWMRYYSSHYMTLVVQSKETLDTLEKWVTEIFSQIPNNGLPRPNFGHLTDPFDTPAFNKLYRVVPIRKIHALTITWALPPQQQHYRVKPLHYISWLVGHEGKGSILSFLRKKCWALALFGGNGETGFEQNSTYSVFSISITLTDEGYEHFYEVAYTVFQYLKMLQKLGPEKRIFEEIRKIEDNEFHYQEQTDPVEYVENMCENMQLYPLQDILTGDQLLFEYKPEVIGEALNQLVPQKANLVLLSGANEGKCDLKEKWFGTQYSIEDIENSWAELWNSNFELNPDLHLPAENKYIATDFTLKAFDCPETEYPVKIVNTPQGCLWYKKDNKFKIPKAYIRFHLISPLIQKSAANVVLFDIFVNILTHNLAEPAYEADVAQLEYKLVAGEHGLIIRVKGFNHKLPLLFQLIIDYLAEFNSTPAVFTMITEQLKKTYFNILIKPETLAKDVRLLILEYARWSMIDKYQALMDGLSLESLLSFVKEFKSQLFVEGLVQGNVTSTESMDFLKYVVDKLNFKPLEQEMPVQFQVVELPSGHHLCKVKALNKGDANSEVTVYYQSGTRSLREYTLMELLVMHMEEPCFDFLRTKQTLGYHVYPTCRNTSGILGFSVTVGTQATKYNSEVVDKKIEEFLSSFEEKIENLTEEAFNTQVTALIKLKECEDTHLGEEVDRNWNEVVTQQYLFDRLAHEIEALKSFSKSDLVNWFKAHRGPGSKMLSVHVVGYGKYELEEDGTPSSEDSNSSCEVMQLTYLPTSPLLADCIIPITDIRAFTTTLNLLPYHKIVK
inactive: [1] -0.18 | [2] 0.069 | epoxomicin 0.038 | [3] -0.067 | [4] -0.087 | [5] 0.055 | rosiglitazone 0.073 | [6] 0 | [7] -0.087 | saracatinib -0.024 | sotrastaurin -0.028 | alvocidib -0.078 | Tubastatin A -0.009 | [8] -0.033 | defactinib -0.077 | rucaparib 0.092 | [9] 0.01 | encorafenib 0.024 | [10] -0.076
active: volasertib -0.371

NFATC2IP (UniProt Q8NCF5)
active: volasertib -0.278
inactive: [1] -0.09 | [2] 0.069 | epoxomicin -0.052 | [3] 0.022 | [4] 0.038 | [5] 0.048 | rosiglitazone 0.041 | [6] -0.008 | [7] -0.103 | saracatinib 0.065 | sotrastaurin -0.033 | alvocidib -0.107 | Tubastatin A 0.012 | [8] 0.067 | defactinib -0.122 | rucaparib 0 | [9] 0.005 | encorafenib 0.075 | [10] -0.017

MMS19 isoform 8 (UniProt Q96T76)
inactive: [1] -0.102 | [2] 0.075 | epoxomicin 0.013 | [3] -0.009 | [4] -0.052 | [5] 0.11 | rosiglitazone 0.076 | [6] 0.051 | [7] -0.085 | saracatinib -0.013 | sotrastaurin -0.156 | alvocidib -0.115 | Tubastatin A -0.071 | [8] 0.003 | defactinib -0.127 | rucaparib 0.052 | [9] -0.003 | encorafenib 0.099 | [10] -0.008
active: volasertib -0.43

OXR1 (UniProt Q8N573)
UniProt Q8N573, sequence (Q8N573 whole entry, looked up): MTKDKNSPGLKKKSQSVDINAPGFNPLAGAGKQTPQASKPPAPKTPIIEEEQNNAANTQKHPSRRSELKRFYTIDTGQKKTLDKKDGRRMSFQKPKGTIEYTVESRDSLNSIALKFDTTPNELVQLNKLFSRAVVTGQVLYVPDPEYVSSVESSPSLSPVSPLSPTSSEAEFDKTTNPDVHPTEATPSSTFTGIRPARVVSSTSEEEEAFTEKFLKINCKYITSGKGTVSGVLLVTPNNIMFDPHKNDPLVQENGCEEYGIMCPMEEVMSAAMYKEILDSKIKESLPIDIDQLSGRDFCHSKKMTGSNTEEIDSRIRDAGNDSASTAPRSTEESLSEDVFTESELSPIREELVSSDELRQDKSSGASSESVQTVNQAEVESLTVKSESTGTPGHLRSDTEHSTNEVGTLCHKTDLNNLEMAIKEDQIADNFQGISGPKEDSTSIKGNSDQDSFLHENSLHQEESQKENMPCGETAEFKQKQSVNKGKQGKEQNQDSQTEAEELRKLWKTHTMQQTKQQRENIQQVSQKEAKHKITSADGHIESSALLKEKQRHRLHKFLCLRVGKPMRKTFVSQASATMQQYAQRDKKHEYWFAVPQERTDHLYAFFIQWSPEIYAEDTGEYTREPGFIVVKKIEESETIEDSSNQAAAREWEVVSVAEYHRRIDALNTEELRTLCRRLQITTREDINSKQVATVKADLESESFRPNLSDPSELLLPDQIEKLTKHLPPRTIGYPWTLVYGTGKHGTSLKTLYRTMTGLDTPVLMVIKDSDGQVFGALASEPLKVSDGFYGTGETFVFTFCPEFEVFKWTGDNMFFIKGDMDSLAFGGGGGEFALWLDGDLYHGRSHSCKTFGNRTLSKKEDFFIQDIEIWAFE
active: [7] -0.257
inactive: [1] -0.052 | volasertib -0.071 | [2] 0.035 | epoxomicin -0.013 | [3] 0.006 | [4] 0.026 | [5] 0.062 | rosiglitazone 0.005 | [6] -0.033 | saracatinib -0.039 | sotrastaurin -0.049 | alvocidib -0.011 | Tubastatin A 0.008 | [8] -0.038 | defactinib -0.059 | rucaparib -0.014 | [9] -0.063 | encorafenib 0 | [10] 0.003

NR2C2 isoform 2 (UniProt P49116)
UniProt P49116, sequence (P49116 whole entry, looked up): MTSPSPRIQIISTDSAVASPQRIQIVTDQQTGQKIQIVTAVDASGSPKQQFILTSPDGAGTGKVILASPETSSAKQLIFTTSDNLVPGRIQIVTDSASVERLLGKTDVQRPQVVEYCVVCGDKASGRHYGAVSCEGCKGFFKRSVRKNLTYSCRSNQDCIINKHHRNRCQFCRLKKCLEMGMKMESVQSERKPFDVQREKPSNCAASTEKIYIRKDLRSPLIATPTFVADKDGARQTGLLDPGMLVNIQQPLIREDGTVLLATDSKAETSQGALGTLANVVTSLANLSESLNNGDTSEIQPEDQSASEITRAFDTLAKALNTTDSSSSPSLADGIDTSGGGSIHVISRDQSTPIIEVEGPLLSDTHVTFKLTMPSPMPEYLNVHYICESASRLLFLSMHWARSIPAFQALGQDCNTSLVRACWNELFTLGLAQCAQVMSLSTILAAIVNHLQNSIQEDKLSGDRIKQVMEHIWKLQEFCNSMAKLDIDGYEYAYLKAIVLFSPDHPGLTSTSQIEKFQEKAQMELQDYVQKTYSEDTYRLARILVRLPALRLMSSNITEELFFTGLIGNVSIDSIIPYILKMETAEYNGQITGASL
inactive: [1] 0.051 | volasertib -0.102 | [2] 0.055 | epoxomicin 0.036 | [3] -0.015 | [4] 0.049 | [5] -0.069 | rosiglitazone 0.022 | [6] 0.036 | [7] 0.046 | saracatinib 0.052 | sotrastaurin -0.041 | alvocidib 0.077 | Tubastatin A -0.013 | [8] 0.005 | defactinib 0.001 | rucaparib 0.071 | [9] -0.044 | encorafenib 0.053 | [10] 0.028

NACC1 (UniProt Q96RE7)
UniProt Q96RE7, sequence (Q96RE7 whole entry, looked up): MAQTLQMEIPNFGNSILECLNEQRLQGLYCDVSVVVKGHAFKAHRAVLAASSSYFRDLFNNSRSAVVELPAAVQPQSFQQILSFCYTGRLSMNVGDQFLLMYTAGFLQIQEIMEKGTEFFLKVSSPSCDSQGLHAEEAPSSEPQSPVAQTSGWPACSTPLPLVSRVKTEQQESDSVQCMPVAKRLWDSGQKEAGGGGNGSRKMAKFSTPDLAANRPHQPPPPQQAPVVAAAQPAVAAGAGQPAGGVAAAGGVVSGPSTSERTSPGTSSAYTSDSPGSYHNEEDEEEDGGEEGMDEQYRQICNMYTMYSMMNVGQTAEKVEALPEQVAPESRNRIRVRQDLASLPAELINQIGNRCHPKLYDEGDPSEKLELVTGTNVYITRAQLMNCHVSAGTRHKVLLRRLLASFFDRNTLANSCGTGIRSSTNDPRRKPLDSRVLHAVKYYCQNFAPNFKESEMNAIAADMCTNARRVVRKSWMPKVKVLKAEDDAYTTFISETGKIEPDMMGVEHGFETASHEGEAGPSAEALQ
inactive: [1] -0.32 | [2] 0.112 | epoxomicin 0.002 | [3] -0.079 | [4] -0.022 | [5] 0.033 | rosiglitazone 0.095 | [6] 0 | [7] -0.259 | saracatinib -0.055 | sotrastaurin -0.141 | alvocidib -0.26 | Tubastatin A 0.034 | [8] -0.063 | defactinib -0.312 | rucaparib 0.01 | [9] -0.006 | encorafenib 0.13 | [10] -0.021
active: volasertib -0.616

OSTM1 (UniProt Q86WC4)
UniProt Q86WC4, sequence (Q86WC4 whole entry, looked up): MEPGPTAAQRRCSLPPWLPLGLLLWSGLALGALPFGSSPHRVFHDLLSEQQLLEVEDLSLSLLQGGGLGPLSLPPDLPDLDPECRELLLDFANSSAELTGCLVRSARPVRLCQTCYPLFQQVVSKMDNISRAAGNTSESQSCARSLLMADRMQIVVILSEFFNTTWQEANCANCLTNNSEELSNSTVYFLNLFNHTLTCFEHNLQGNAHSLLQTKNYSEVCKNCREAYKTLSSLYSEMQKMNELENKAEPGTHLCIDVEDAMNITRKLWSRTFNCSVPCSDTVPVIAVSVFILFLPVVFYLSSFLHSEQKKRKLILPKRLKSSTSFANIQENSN
inactive: [1] -0.216 | volasertib -0.169 | [2] 0.058 | epoxomicin 0.107 | [3] -0.12 | [4] -0.215 | [5] -0.072 | rosiglitazone 0.004 | [6] 0.035 | [7] -0.064 | saracatinib -0.038 | sotrastaurin 0.007 | alvocidib 0.001 | Tubastatin A 0.031 | [8] 0.19 | defactinib -0.048 | rucaparib -0.015 | [9] -0.086 | encorafenib 0.022 | [10] 0.002

NEMP1 (UniProt O14524)
UniProt O14524, sequence (O14524 whole entry, looked up): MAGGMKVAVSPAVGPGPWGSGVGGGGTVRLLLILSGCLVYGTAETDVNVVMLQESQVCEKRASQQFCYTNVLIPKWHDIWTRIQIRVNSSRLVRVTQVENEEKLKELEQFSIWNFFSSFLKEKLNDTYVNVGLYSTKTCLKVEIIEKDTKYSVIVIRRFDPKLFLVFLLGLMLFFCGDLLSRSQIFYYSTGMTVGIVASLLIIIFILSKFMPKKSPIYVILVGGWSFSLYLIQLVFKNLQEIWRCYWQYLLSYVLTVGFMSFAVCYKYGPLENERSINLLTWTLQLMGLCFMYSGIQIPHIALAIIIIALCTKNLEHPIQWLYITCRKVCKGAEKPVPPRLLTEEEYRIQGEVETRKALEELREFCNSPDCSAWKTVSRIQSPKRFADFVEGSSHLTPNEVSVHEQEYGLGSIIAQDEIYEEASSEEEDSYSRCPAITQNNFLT
inactive: [1] 0.007 | volasertib -0.128 | [2] -0.023 | epoxomicin 0.015 | [3] 0.08 | [4] 0.018 | [5] -0.003 | rosiglitazone 0.048 | [6] 0.01 | [7] -0.106 | saracatinib -0.001 | sotrastaurin -0.012 | alvocidib -0.015 | Tubastatin A -0.002 | [8] -0.111 | defactinib 0.021 | rucaparib 0.026 | [9] -0.045 | encorafenib -0.039 | [10] 0.053

MSTO1 (UniProt Q9BUK6)
UniProt Q9BUK6, sequence (Q9BUK6 whole entry, looked up): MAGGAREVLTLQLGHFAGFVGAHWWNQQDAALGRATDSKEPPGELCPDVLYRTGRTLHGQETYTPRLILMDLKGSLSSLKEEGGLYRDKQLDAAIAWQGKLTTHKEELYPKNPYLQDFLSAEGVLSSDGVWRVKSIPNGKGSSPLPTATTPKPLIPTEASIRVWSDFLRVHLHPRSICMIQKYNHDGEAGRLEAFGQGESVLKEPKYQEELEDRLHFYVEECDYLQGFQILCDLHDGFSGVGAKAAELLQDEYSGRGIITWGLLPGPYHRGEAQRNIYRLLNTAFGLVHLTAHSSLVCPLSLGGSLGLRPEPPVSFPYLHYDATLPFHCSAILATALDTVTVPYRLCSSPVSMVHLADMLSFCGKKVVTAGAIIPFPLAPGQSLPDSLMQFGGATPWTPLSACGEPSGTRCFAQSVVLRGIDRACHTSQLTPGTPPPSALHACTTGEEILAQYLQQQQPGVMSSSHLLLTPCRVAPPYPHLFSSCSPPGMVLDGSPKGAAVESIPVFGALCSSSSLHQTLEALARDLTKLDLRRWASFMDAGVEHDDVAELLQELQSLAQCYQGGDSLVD
inactive: [1] 0.014 | volasertib -0.012 | [2] 0.046 | epoxomicin 0.044 | [3] 0.038 | [4] -0.119 | [5] 0.071 | rosiglitazone 0.119 | [6] -0.057 | [7] -0.185 | saracatinib 0.047 | sotrastaurin 0.025 | alvocidib -0.001 | Tubastatin A 0.023 | [8] -0.031 | defactinib -0.045 | rucaparib -0.029 | encorafenib 0.04 | [10] 0.034
active: [9] 0.235

NCL (UniProt P19338)
inactive: [1] 0.167 | volasertib 0.173 | [2] -0.011 | epoxomicin -0.427 | [3] 0.022 | [4] 0.336 | [5] -0.06 | rosiglitazone -0.194 | [6] 0.393 | [7] 0.293 | saracatinib -0.111 | sotrastaurin 0.013 | alvocidib 0.277 | Tubastatin A 0.148 | [8] -0.001 | defactinib 0.354 | rucaparib 0.387 | [9] 0.137 | encorafenib 0.257 | [10] -0.01

OXA1L (UniProt Q15070)
inactive: [1] -0.067 | volasertib -0.014 | [2] -0.015 | epoxomicin -0.046 | [3] 0.013 | [4] -0.012 | [5] -0.019 | rosiglitazone 0.016 | [6] -0.027 | saracatinib 0.018 | sotrastaurin 0.003 | alvocidib -0.01 | Tubastatin A -0.036 | [8] 0.004 | defactinib 0.005 | rucaparib -0.029 | [9] -0.054 | encorafenib -0.027 | [10] 0.031
active: [7] -0.221

OTULIN (UniProt Q96BN8)
UniProt Q96BN8, sequence (Q96BN8 whole entry, looked up): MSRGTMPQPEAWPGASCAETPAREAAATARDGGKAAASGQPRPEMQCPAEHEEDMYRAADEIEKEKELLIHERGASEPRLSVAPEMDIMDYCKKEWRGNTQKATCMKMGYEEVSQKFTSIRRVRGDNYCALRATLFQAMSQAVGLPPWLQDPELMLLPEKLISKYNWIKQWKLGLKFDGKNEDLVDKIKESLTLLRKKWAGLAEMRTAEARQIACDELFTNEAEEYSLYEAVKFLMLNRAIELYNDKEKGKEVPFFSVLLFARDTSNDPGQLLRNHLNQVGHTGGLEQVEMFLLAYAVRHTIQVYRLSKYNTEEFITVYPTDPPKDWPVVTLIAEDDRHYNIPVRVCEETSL
inactive: [1] 0.045 | volasertib -0.331 | [2] 0.074 | epoxomicin 0.037 | [3] -0.093 | [4] -0.084 | [5] 0.054 | rosiglitazone 0.051 | [6] 0.015 | [7] -0.226 | saracatinib -0.029 | sotrastaurin -0.044 | alvocidib 0.046 | Tubastatin A 0.019 | [8] -0.009 | defactinib -0.029 | rucaparib 0.02 | [9] -0.053 | encorafenib -0.012 | [10] -0.012
